Measured values reported in the supplement of paper PMC6897291.
Counter-ions that a name gives are not always drawn.

System: RIVA
Test: growth inhibition by drug plus 177Lu-lilotomab satetraxetan (1 - RLU/untreated control) (fraction); higher = stronger inhibition
Conditions: 177Lu-lilotomab satetraxetan 0.5 ug/ml
Procedure: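 RIVA (RI-1) ABC-DLBCL cells were pretreated or not for 18 h with 0.5 ug/ml 177Lu-lilotomab satetraxetan (600 MBq/mg), washed and seeded (3000 cells/well) on 384-well plates pre-printed with the Selleck Cambridge Cancer Compound library. Viability was read by RealTime-Glo luminescence on days 3-6 after seeding. Effect = 1 - RLU/mean RLU of the 48 untreated no-drug control wells per plate; Bliss score = (M-E)/(1-Fa).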

SMILES | growth inhibition by drug plus 177Lu-lilotomab satetraxetan (10 nM, time (day): 3) | growth inhibition by drug plus 177Lu-lilotomab satetraxetan (10 nM, time (day): 4) | growth inhibition by drug plus 177Lu-lilotomab satetraxetan (10 nM, time (day): 5) | growth inhibition by drug plus 177Lu-lilotomab satetraxetan (10 nM, time (day): 6) | growth inhibition by drug plus 177Lu-lilotomab satetraxetan (100 nM, time (day): 3) | growth inhibition by drug plus 177Lu-lilotomab satetraxetan (100 nM, time (day): 4) | growth inhibition by drug plus 177Lu-lilotomab satetraxetan (100 nM, time (day): 5) | growth inhibition by drug plus 177Lu-lilotomab satetraxetan (100 nM, time (day): 6)
CN(C)c1nc(N(C)C)nc(N(C)C)n1 [Altretamine (Hexalen)] | 0.349 | 0.469 | 0.481 | 0.485 | 0.239 | 0.318 | 0.312 | 0.332
C[C@@H](N)[C@H]1CC[C@H](C(=O)Nc2ccncc2)CC1 | 0.59 | 0.588 | 0.605 | 0.619 | 0.339 | 0.452 | 0.463 | 0.469
CN(C)C[C@@H]1CCn2cc(c3ccccc32)C2=C(C(=O)NC2=O)c2cn(c3ccccc23)CCO1 | 0.423 | 0.561 | 0.581 | 0.582 | 0.462 | 0.539 | 0.554 | 0.545
CO[C@H]1/C=C\C=C(/C)C(=O)NC2=CC(=O)C(NCCN(C)C)=C(C[C@@H](C)C[C@H](OC)[C@H](O)[C@@H](C)/C=C(\C)[C@@H]1OC(N)=O)C2=O [17-DMAG HCl (Alvespimycin)] | 0.602 | 0.624 | 0.637 | 0.653 | 0.96 | 0.98 | 0.982 | 0.987
Cc1ccc(NC(=O)c2ccc(CN3CCN(C)CC3)cc2)cc1Nc1nccc(-c2cccnc2)n1 [Imatinib (Gleevec)] | 0.424 | 0.545 | 0.568 | 0.595 | 0.301 | 0.444 | 0.462 | 0.483
